Assay results: PubChem BioAssay (NCI)
Compounds without any hit were thinned out: in the full panel of roughly 79,000, 15% have a hit. Rule as the data show it: active = growth inhibition above about 70%; inactive = the rest. Where a SMILES comes first, the peptide text is derived from it. [ ]: non-standard residue; d: D form. The star is where a group is joined. Hyp = O=C(O)[CH]1C[CH](O)CN1; Cbz = O=C(OCc1ccccc1)*

How the values were obtained:
[1] = NCI Yeast Anticancer Drug Screen. Data for the rad50 strain (AID 155);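 also: 0% = growth of vehicle-only cultures of the same strain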; details: S. cerevisiae rad50 strain growth inhibition; at 50.0 µM; hits give high values
Procedure, shortened: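 Relative growth inhibition (compound vs vehicle) was measured in yeast with a defined repair-gene alteration.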

[2] = NCI Yeast Anticancer Drug Screen. Data for the mec2-1 strain (AID 157); details: S. cerevisiae mec2-1 strain, at 50.0 µM, hits give high values
Procedure, shortened: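 Each compound was tested on mec2-1 yeast, a strain altered in DNA damage repair or cell cycle control. Growth inhibition is reported relative to vehicle.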

[3] = NCI Yeast Anticancer Drug Screen. Data for the sgs1 mgt1 strain (AID 161);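 also: 0% = growth of cultures given vehicle only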; details: S. cerevisiae sgs1 mgt1 strain, at 50.0 µM, hits give high values
Procedure, shortened: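 Genetically altered yeast, compound exposure, growth inhibition relative to vehicle.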

[4] = NCI Yeast Anticancer Drug Screen. Data for the cln2 rad14 strain (AID 165);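 also: 0% = growth equal to vehicle treated cultures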; details: S. cerevisiae cln2 rad14 strain, at 50.0 µM, hits give high values
Procedure, shortened: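 Test compounds were added to cln2 rad14 yeast cultures; inhibition of growth was then determined by comparison with vehicle treatment.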

[5] = NCI Yeast Anticancer Drug Screen. Data for the bub3 strain (AID 167); details: S. cerevisiae bub3 mutant strain, at 50.0 µM, hits give high values
Procedure, shortened: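 Screening used yeast with an engineered genetic alteration affecting cell cycle control. Compound-exposed cultures were compared with vehicle cultures, and reduced growth was taken as inhibition.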

[6] = NCI Yeast Anticancer Drug Screen. Data for the mlh1 rad18 strain (AID 175); details: S. cerevisiae mlh1 rad18 strain growth inhibition; at 50.0 µM; hits give high values
Procedure, shortened: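 Inhibition values reflect reduced growth of mutant yeast versus vehicle-treated controls following compound exposure; the mutations affect DNA damage repair.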

Measured: growth inhibition

CSc1nc(N)cc(Cl)n1
inactive: [1] 7.75% | [2] -25.5% | [3] -12.4% | [4] 5.85% | [5] -1.9% | [6] -9.7%

COC(=O)NN1C(C)=C(C(=O)OC)C2(C#N)C(C(=O)OC)=C(C)N(NC(=O)OC)C12N (stereo not drawn)
inactive: [1] -14.4% | [2] -26.6% | [3] -56% | [4] 9.85% | [5] 10.2% | [6] -18.4%

O=C(NC12CC3CC(CC(C3)C1)C2)C(=O)c1c[nH]c2ccc(Br)cc12
inactive: [1] -21.9% | [2] -20.3% | [3] -14.1% | [4] -21.4% | [5] -2.95% | [6] -52.4%

Nc1scc[n+]1CCC(=O)[O-]
inactive: [1] -10.1% | [2] 0.75% | [3] 3.4% | [4] -13.2% | [5] -2.75% | [6] -15.8%

Cc1cc(=O)[nH]c2c(C)cc(Cl)cc12
inactive: [1] 9.95% | [2] -5.25% | [3] 14.9% | [4] 17.1% | [5] -18.4% | [6] 1.65%

NC(=O)CNC(=O)C1CC(O)CN1C(=O)C1CCCN1C(=O)OCc1ccccc1 (stereo not drawn) (Cbz-Pro-[Hyp]-Gly-NH2; configuration not given here)
inactive: [1] -3.9% | [2] 1.1% | [3] 1.55% | [4] 4.15% | [5] 9.45% | [6] 2.2%

N#Cc1ccc[n+](Cc2c(Cl)cccc2Cl)c1
inactive: [1] 6.6% | [2] 28.9% | [3] 23.2% | [4] 5.8% | [5] 20.6% | [6] 44.1%

O=C(/C=C/c1ccccc1)N/N=C/c1ccncc1
inactive: [1] 5.2% | [2] 24.9% | [3] 1.6% | [4] -9.2% | [5] -0.45% | [6] 11.3%

COC1N(C2C=CC(CO)O2)C(=O)NC(=O)C1(C)Br (stereo not drawn)
inactive: [1] -4.8% | [2] -18.1% | [3] 2.8% | [4] 2.75% | [5] -17.8% | [6] 15.8%

Cc1ccc(S(=O)(=O)N2CC(CCl)N(S(=O)(=O)c3ccc(C)cc3)CC2CCl)cc1 (stereo not drawn)
inactive: [1] 28.5% | [2] 7.45% | [3] 20.6% | [4] 10.4% | [5] 4.35% | [6] 20.9%

Cc1[nH]c2ccccc2c1C(c1ccccc1O)c1c(C)[nH]c2ccccc12
inactive: [1] 20.6% | [2] 23.4% | [3] 14.2% | [4] 18.6% | [5] 13.2% | [6] 33.4%

CC/C(=N/N(C)C)C(=O)OC(C)(C)C
inactive: [1] -42.9% | [2] -24.6% | [3] -15.8% | [4] -44.6% | [5] 1.35% | [6] -4.2%

CSC(=N/N=C(\C)c1ccccn1)SC
inactive: [1] 0.45% | [2] 6% | [3] 5.3% | [4] -46.2% | [5] -11.7% | [6] 5.85%

O=C(Nc1ncnc2c1ncn2C1OC(COC(=O)c2ccccc2)C(OC(=O)c2ccccc2)C1OC(=O)c1ccccc1)c1ccccc1 (stereo not drawn)
inactive: [1] 5.15% | [2] 15.6% | [3] -1.25% | [4] 10.8% | [5] 4.05% | [6] 34.6%

O=C1/C(=C/c2cccs2)CCc2ccccc21
inactive: [1] 20.6% | [2] -12.4% | [3] 6.05% | [4] -16.1% | [5] 9.7% | [6] 31.9%

CC(/C=C/c1ccccc1)=N\O
inactive: [1] 9.4% | [2] 7.2% | [3] -1.4% | [4] 28.8% | [5] 3.45% | [6] 1.95%

C=C(C)[C@@H]1CC[C@]2(C)CC[C@]3(C)[C@H](CC[C@@H]4[C@@]5(C)CC[C@H](OC(=O)c6ccccc6)C(C)(C)[C@@H]5CC[C@]43C)[C@@H]12
inactive: [1] -7.6% | [2] -16.6% | [3] -26.4% | [4] 2.9% | [5] -0.65% | [6] 0%

CN1CCCC(C(O)c2ccccc2)S1(=O)=O (stereo not drawn)
inactive: [1] 17.2% | [2] 23.4% | [3] -1.3% | [4] 9.65% | [5] 29.4% | [6] 14.3%

NC(N)=NCc1ccc2c(c1)OCO2
inactive: [1] -28.4% | [2] -2.95% | [3] -1% | [4] 10.1% | [5] -10.9% | [6] -34.1%

CC12CC(C/C1=N/O)C(C)(C)C2 (stereo not drawn)
inactive: [1] -4.3% | [2] 16.4% | [3] 1.55% | [4] 15.7% | [5] -7.65% | [6] 9.6%

CCCC(=O)Nc1cn(COC)c(C(=O)N2C[C@H]3C[C@@]34C2=CC(=O)c2[nH]cc(C)c24)n1
inactive: [1] 49.9% | [2] 22.1% | [3] 56% | [4] 19.9% | [5] 40.8% | [6] 58.8%

Cc1cn(C2CC(C)N(CCO)O2)c(=O)[nH]c1=O (stereo not drawn)
inactive: [1] -8.1% | [2] -1.35% | [3] -16.8% | [4] -11.6% | [5] -14.9% | [6] -74.2%

S=C(S)NC1CCCCC1
inactive: [1] -28.9% | [2] -18.3% | [3] -12.2% | [4] -44% | [5] -13.1% | [6] -3.75%

CCC12OC3(CC)C4C(=O)OC1C1(CC)OC4(CC)C3C(=O)OC21
inactive: [1] -13.7% | [2] -5.6% | [3] 4.85% | [4] -5.75% | [5] 0.8% | [6] 13.3%

N#Cc1cc(-c2ccccc2)c[nH]c1=O
inactive: [1] -8.55% | [2] -1.45% | [3] -4.6% | [4] -36.9% | [5] -1.25% | [6] -1.55%

O=C(NCCCCCCNC(=O)Nc1cccc2ccccc12)Nc1cccc2ccccc12
inactive: [1] -13.9% | [2] -14.4% | [3] 7.05% | [4] -7.75% | [5] -2.3% | [6] -13.6%

COc1ccc(C(=O)Cc2nc3nnc(N)n3nc2CC(=O)c2ccc(OC)cc2)cc1
inactive: [1] -9.35% | [2] 2.1% | [3] -0.75% | [4] -0.75% | [5] 16.4% | [6] 15.7%

Cc1ccc(OC(=O)c2cccs2)cc1
inactive: [1] 29.6% | [2] 4.95% | [3] -11.9% | [4] -48.1% | [5] 22% | [6] 22.1%

CCC(=O)Oc1c(C(C)C)cccc1C(C)(C)C
inactive: [1] -22% | [2] -31.6% | [3] -19.7% | [4] -8% | [5] -31.4% | [6] -14.8%

COC(=O)c1ccc([N+](=O)[O-])cc1C(=O)OC
inactive: [1] 4.85% | [2] -16.7% | [3] -42.1% | [4] -12.3% | [5] -52.8% | [6] -3.2%

O=[n+]1c(-c2ccccc2)c(-c2ccccc2)n([O-])c2cc3ccccc3cc21
inactive: [1] 28.7% | [2] 3.65% | [3] 12.2% | [4] -24.6% | [5] 6.05% | [6] 26.4%

COC(=O)C1CC(OC(C)=O)C2OC(C)(C)OC2C1OC(C)=O (stereo not drawn)
inactive: [1] 7.5% | [2] 1.55% | [3] -3.15% | [4] 0.55% | [5] 8.55% | [6] -3%

CC1(C)C=C(C(Cl)c2ccccc2)C(=O)c2ccccc21 (stereo not drawn)
inactive: [1] -1% | [2] 6.6% | [3] 0% | [4] -4.6% | [5] -3.7% | [6] -7.15%

COC(=O)CC1(C(=O)OC)Nc2ccc(Cl)cc2C(=O)O1 (stereo not drawn)
inactive: [1] -2.55% | [2] 1.85% | [3] 12.5% | [4] -19.6% | [5] -9.5% | [6] -11.8%

COC1=CC(=O)N(C)C(O)C1(C#N)OC1OC(CO)C(O)C(O)C1O (stereo not drawn)
inactive: [1] 5.25% | [2] -12.8% | [3] -7.5% | [4] 18.6% | [5] -17.9% | [6] -40.9%

Cc1cccc(N2CC3CC4C=CC3(C2)O4)c1 (stereo not drawn)
inactive: [1] 13.7% | [2] 7.65% | [3] 4.45% | [4] -15.2% | [5] 22.1% | [6] 13.1%

N=c1c2ncn(C3OC(COP(=O)(O)O)C(O)C3O)c2ncn1O (stereo not drawn)
inactive: [1] 12.7% | [2] 0% | [3] -6.6% | [4] -18% | [5] -9.6% | [6] 1.15%

O=C(/C=C/c1ccccc1)NCCC1(O)C(=O)Nc2ccccc21 (stereo not drawn)
inactive: [1] -8% | [2] -17.2% | [3] 3.05% | [4] 8.35% | [5] -10.5% | [6] -15.5%
